# Laboratory results reported in the supplement of paper PMC3724861.
# Shown is part of a subset that was picked to be rich in hits. The true hit rate is not given. Unmarked numbers belong to inactive results.
# Tested on: T1, Caupolican (Caup) homeodomain DNA-binding domain
# T1 sequence: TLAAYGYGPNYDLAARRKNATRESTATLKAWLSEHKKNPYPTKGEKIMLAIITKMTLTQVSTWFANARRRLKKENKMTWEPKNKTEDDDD
# Experiment: PBM E-score (8-mer, recovered from the published 9-mer minima) (E-score (dimensionless, -0.5 to 0.5)); Drosophila protein; higher = stronger relative binding preference, active = 0.31 or more
# In short: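 Caup's homeodomain DNA-binding domain (residues 214-303) was made by in vitro transcription and translation and applied at 100 nM to custom-designed protein binding microarrays. Each value is an enrichment score that gives relative binding preference for a short DNA word, with higher meaning stronger. The 8-mer values were recovered from published 9-mer scores, each of which was the minimum of its two constituent 8-mer scores. A cutoff of 0.31 marks candidate sites.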
row,Sequence,PBM E-score
1,GGACTCCA,-0.13
2,GACATGGC,0.314 (active)
3,CCAACATC,0.113
4,AGACATGC,0.303
5,GACAAAAA,0.0647
6,ATGTCGCA,0.331 (active)
7,CTTTACAC,0.289
8,CATGTTAG,0.408 (active)
9,GGACACAA,0.204
10,GATTGTAC,0.235
11,AGGTACAG,0.146
12,CATTGACA,0.217
13,CTCACAGC,-0.124
14,AGCAAGAC,0.0516
15,ACATGCGT,0.346 (active)
16,AACGTGTC,0.257
17,CAATAACA,0.238
18,GAATGTTA,0.234
19,CGATTGAA,0.0347
20,ATGTTTAA,0.367 (active)
21,ATCTGTAA,0.15
22,CATGTCCA,0.384 (active)
23,AGACAAGA,0.256
24,CCAAACGG,-0.223

row,Sequence,PBM E-score
1,CGACTATC,-0.0393
2,CCACAGAA,-0.00495
3,AATGTCGC,0.191
4,CCTTGTCG,0.277
5,CCCTTGTA,0.337 (active)
6,TACGCTCA,-0.00447
7,AACGCCCG,-0.108
8,ACATGTAT,0.469 (active)
9,ATTACAGC,0.128
10,CGTATAGC,-0.0127
11,CGACAACA,0.342 (active)
12,TATTGAAA,0.117
13,CTGTTATC,0.103
14,CTGGTAAG,-0.00689
15,AGGCCCAG,-0.214
16,GTGTTCGA,0.236
17,CATGTACC,0.416 (active)
18,GTGTATTA,0.297
19,CGATGTTA,0.297
20,ACTTTCCT,-0.143
21,AACCGGGA,-0.0571
22,AGTTGTTA,0.266
23,CACATGGG,-0.0556
24,CACATAAC,0.223

row,Sequence,PBM E-score
1,GGTAGCGA,-0.0452
2,CATGTCTA,0.359 (active)
3,CCGTACAA,0.152
4,CTATATTA,0.168
5,TATGTTGA,0.288
6,CGCATGTA,0.352 (active)
7,CTGTACAG,0.164
8,TCTAACAA,0.177
9,ACTTGTAT,0.391 (active)
10,CTCGTACC,0.0909
11,CCATGTAC,0.411 (active)
12,CGAACACG,0.258
13,ATACTACA,0.364 (active)
14,ACGTGTTC,0.279
15,AGTAGTAA,0.168
16,TATTACAA,0.341 (active)
17,GGGGTAAC,-0.00369
18,AGTTGTCA,0.315 (active)
19,ATACATAG,0.292
20,ACATGATC,0.357 (active)
21,ATTATGTG,0.197
22,CGATGCTC,-0.13
23,TCGTCAGA,-0.0168
24,ATACACCG,0.184

row,Sequence,PBM E-score
1,CTTGTTGA,0.26
2,CAAGTTAA,0.137
3,CGTTATAC,0.0592
4,AAGATGGT,0.109
5,GTTGTAAA,0.279
6,AAACACGC,0.248
7,AAACTACC,0.168
8,GCGTGTCA,0.284
9,CTTGTGCA,0.18
10,AAACGTTG,-0.0301
11,TCTTGTCA,0.329 (active)
12,ATTACTCA,0.112
13,TATGTTAA,0.314 (active)
14,AAATTGGG,-0.0398
15,GCACCGCA,-0.175
16,CCGTGTCC,0.218
17,AGTTGTCC,0.235
18,AAACATGA,0.409 (active)
19,AGAGTCAC,-0.0337
20,ATACATAC,0.332 (active)
21,TCATTAAA,0.143
22,AGCTAGTA,0.108
23,GTCATCTA,0.0593
24,CGCTAGAA,-0.14

row,Sequence,PBM E-score
1,GCTGTATA,0.194
2,ACTATGTA,0.312 (active)
3,AACACATG,0.313 (active)
4,GTCGTGTA,0.386 (active)
5,AGTAACAG,0.19
6,ACATGGAG,0.257
7,ATTGTACA,0.417 (active)
8,ACGATGTC,0.261
9,ACTTTTCG,0.0288
10,TCTGTTAA,0.173
11,TTAGACAA,0.206
12,ACTGTGAT,0.066
13,AGATGTTC,0.286
14,AACAACAC,0.392 (active)
15,ACCGTGCA,0.00395
16,CGTCGTTC,0.0474
17,CTTGTTTA,0.254
18,AAATGCAT,0.0673
19,ACCCATCG,-0.0141
20,AGGACATC,0.233
21,ACATGCAT,0.376 (active)
22,ATTGGGCG,-0.135
23,ATTAGATG,0.235
24,ATCATGTC,≥ 0.42 (active)

row,Sequence,PBM E-score
1,CCCTTGTC,0.177
2,ACCTTGTG,0.0927
3,ACTCAAGA,-0.0159
4,GATGTTCA,0.303
5,AATTAAAA,0.0931
6,AAACATAG,0.267
7,GCATAATA,0.169
8,CAAGTAGG,-0.00819
9,GAAGATGC,-0.152
10,ATGTAGTG,0.27
11,ACCATGAT,0.158
12,GTAACAGA,0.211
13,CCTCTGTC,-0.0145
14,ATCAAGAT,0.0803
15,CCCGATCC,-0.127
16,AACGATGT,0.35 (active)
17,GACATGAC,0.394 (active)
18,CATGTAGA,0.391 (active)
19,GGCTTAGA,-0.112
20,GGCGAGTA,-0.0986
21,CCATGTGC,-0.0035
22,GGGATATA,-0.0036
23,ACCCGCGT,-0.0456
24,ACATTTTC,0.161

row,Sequence,PBM E-score
1,AGACAACG,0.231
2,CTTCCAAG,-0.0467
3,GAGCAGAC,-0.0808
4,CTGTGTAC,0.272
5,CCCACAGG,-0.142
6,CTGTCAGA,0.0887
7,CGATGTAG,0.179
8,AATCGTAA,0.173
9,AACGCAGA,-0.0244
10,CCATGTCA,0.398 (active)
11,AGTGGTGG,-0.0979
12,CGCATGTC,0.348 (active)
13,ACTTACAC,0.245
14,ACGGACCC,-0.139
15,ACATAATA,0.323 (active)
16,AGCATGAT,0.197
17,CTATTGTC,0.0455
18,AATGACAT,0.298
19,TACAAGGA,0.352 (active)
20,GGCAGCTA,-0.136
21,CGCATGGA,-0.0924
22,CGGTGTTA,0.179
23,GGCATGCA,0.0214
24,ACCGTGTG,0.115

row,Sequence,PBM E-score
1,ACATGCTG,0.332 (active)
2,CTGCTAGC,-0.102
3,CCAGTGGA,-0.117
4,CGTACCAA,0.0356
5,ACCATAAT,0.119
6,CTTGCGCA,-0.0025
7,GAGCTAAC,-0.0389
8,GTGTCGCA,0.176
9,ATGTTAGA,0.329 (active)
10,AGTATCTA,0.166
11,ATTGTTCG,0.213
12,CCGTTCTC,-0.0675
13,ATGTCCAG,0.2
14,ATAGTACC,0.134
15,AAACATTT,0.252
16,ATTGTGTA,0.283
17,AATACACT,0.192
18,ACCATATG,0.145
19,GTCAACAC,0.175
20,CCGGAGAG,-0.159
21,GTTTGTAA,0.198
22,GTATACAC,0.249
23,CATTACAC,0.311 (active)
24,AACAATGT,0.345 (active)

row,Sequence,PBM E-score
1,CGATGTAC,0.374 (active)
2,ATTATTAA,0.191
3,AGTTGTAT,0.231
4,TACATGCA,0.371 (active)
5,AAACAAAA,0.189
6,ACGCTGAG,-0.175
7,GACATACC,0.169
8,ACATATTA,0.33 (active)
9,GGTATACA,0.183
10,AATGTCGA,0.212
11,AGACAACA,0.349 (active)
12,GTGTCAAA,0.294
13,TATAACAA,0.306
14,AGGTAGGA,-0.0302
15,CCCATGCA,-0.119
16,AGCATGTG,0.222
17,TTACATAA,0.339 (active)
18,ACACGATC,0.254
19,AGTACACG,0.376 (active)
20,GGTTGTTA,0.324 (active)
21,GCAAGCAA,-0.0127
22,CCTACAAC,0.21
23,ATTTCTCA,0.0413
24,ACAACGTA,0.255

row,Sequence,PBM E-score
1,CTCTGGAA,-0.12
2,ATTGTATA,0.259
3,AACACCTA,0.183
4,GGCATGAA,0.0161
5,ATGTCGTG,0.316 (active)
6,GGGTCAAA,-0.108
7,TCAGTTAA,0.0667
8,AGTACACA,0.342 (active)
9,AGCCCGAG,-0.187
10,CATATGTA,0.334 (active)
11,AGGAACAG,0.0859
12,AGGCAATA,0.0132
13,AAGTAAAG,-0.0403
14,CAAATGTC,0.141
15,GAAGCGAA,-0.0567
16,ACGGCTTG,-0.133
17,ACTGTACC,0.107
18,ATGTACGC,0.29
19,ACATCAAG,0.227
